The sample as a whole holds a higher share of hits than the screen did.
ALOX12 inh = Primary qHTS assay for inhibitors of human arachidonate 12S-lipoxygenase (ALOX12): Round 2 | Potency, µM (doses to about 108 µM), most hits filed as inhibitors | 580,000 compounds, 1.1% hits | purified 12hLO, xylenol orange hydroperoxide absorbance | Polyunsaturated fatty acid lipoxygenase ALOX12 (Homo sapiens), P18054
Target sequence (P18054 whole entry, looked up): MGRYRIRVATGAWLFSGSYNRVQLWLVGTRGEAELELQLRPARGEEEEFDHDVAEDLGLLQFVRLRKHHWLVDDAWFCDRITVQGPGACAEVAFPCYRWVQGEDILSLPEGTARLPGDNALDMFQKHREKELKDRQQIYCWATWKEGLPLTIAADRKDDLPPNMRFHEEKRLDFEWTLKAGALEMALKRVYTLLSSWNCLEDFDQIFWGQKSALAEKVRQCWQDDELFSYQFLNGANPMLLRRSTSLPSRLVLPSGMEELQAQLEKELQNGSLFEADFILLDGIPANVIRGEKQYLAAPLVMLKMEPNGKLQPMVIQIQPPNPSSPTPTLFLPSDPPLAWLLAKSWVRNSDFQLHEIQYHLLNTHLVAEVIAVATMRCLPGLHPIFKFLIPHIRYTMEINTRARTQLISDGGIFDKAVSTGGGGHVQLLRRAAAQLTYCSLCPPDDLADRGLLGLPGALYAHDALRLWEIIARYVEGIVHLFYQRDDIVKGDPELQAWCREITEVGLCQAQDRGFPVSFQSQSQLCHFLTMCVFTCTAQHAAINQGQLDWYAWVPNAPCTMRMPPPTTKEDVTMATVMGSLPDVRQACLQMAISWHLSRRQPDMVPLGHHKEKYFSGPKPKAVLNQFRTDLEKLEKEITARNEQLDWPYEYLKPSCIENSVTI
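Hydroperoxide product was detected by ferrous iron/xylenol orange as the 573 to 405 nm absorbance ratio. Arachidonic acid at 40 uM (final) was turned over for 30 min at room temperature by 150 nM human 12hLO, pH 7.0 Hepes buffer, after 15 min compound preincubation.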
IL1B secr inh = qHTS for Inhibitors of Inflammasome Signaling: IL-1-beta AlphaLISA Primary Screen. THP-1 LPS/ATP IL-1B secretion, AlphaLISA, 16 h; hits give low values. activity change, % at 57.5 µM. 360,000 compounds, 4.7% hits. AID 743279, 2014; in the data active means activity change below about -50%; inconclusive means mostly about -30% to -49%
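THP-1 cells pretreated 1 hr with compounds (up to 57.5 uM final), then stimulated with LPS (250 ng/mL final) plus ATP (1.25 mM final); secreted IL-1B measured by AlphaLISA after 16 hr, decreased signal indicating inhibition.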
HT1080NT lethal = qHTS for induction of synthetic lethality in tumor cells producing 2HG: qHTS for the HT-1080-NT fibrosarcoma cell line; HT-1080-NT fibrosarcoma viability, CellTiter-Glo ATP luminescence, 48 h; Potency, µM (titrated, usually from 46.1 µM), hits mostly cytotoxic; 360,000 compounds, 1.6% hits;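 further: NT is the 2HG producing partner of a matched IDH1 knockdown line; nearly all actives have a fitted effect of over 55% in size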
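Compounds were tested in concentration-response format on HT-1080-NT cells for 48 hours at 37 degrees C. Cell viability came from CellTiter-Glo luminescence; curves were classified by r2, response magnitude and activity.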
DT40 TDP1 CPT = qHTS for Inhibitors of human tyrosyl-DNA phosphodiesterase 1 (TDP1): qHTS in cells in presence of CPT. AID 686979, 2013. Potency, µM (highest dose often 46.2 µM), most hits filed as inhibitors. 420,000 compounds, 12% hits. chicken DT40 Tdp1-/-;hTDP1 cells + 20 nM CPT, ATP luminescence, 48 h; further: nearly all actives have a fitted effect of over 55% in size
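Cell growth measured by CellTiter-Glo luminescence after a minimum 48 h, 37 C compound exposure with 20 nM CPT in Tdp1-knockout DT40 cells stably expressing hTDP1, seeded 400/well; qHTS titration format.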
TDP1 cell noCPT = qHTS for Inhibitors of human tyrosyl-DNA phosphodiesterase 1 (TDP1): qHTS in cells in absence of CPT. Potency, µM (highest dose often 46.2 µM), usual class: inhibitors. DT40 Tdp1-/- hTDP1 cells, no CPT, ATP luminescence, 48 h. 420,000 compounds, 15% hits; further: nearly all actives have a fitted effect of over 55% in size
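Cells were dispensed at 400 per well, compounds added by pin tool, plates incubated ≥48 hr at 37 °C, then CellTiter-Glo added for 30 min at room temperature before luminescence reading. Line: DT40 Tdp1-/- complemented with hTDP1; camptothecin omitted.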
HT1080 IDH1KD tx = qHTS for induction of synthetic lethality in tumor cells producing 2HG: qHTS for the HT-1080-IDH1KD cell line. HT-1080 IDH1 knockdown viability, ATP luminescence, 48 h. Potency, µM (doses to about 46.1 µM), actives largely listed as cytotoxic. 360,000 compounds, 2% hits
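After a 2 h attachment period, IDH1KD HT-1080 cells took pin-transferred compound for 48 h at 37 °C; ATP-based luminescence after 10 min room-temperature reagent incubation reported viability.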
Numbers stand for hits; 0 = inactive; ? = inconclusive; - = no result shown; [ ] = dose if it differs, or a comment. Unless noted, the call rests on the fitted dose curve; in most records, active means well fitted curve in the direction sought with a large enough effect; inconclusive means small, poorly fitted or top-dose-only effect, or another doubt; inactive means no such curve, though single readings can be large; an effect the other way counts as inactive or inconclusive.

SMILES	ALOX12 inh	IL1B secr inh	HT1080NT lethal	DT40 TDP1 CPT	TDP1 cell noCPT	HT1080 IDH1KD tx
CC(=O)N1CCc2cc(S(=O)(=O)Nc3ccc(C)cc3)ccc21	0	0	0	?	?	0
O=C(CSc1nc2ccccc2s1)Nc1ccc(F)c(F)c1	35.5µM	-	-	-	-	-
O=C(COc1ccccc1C(=O)OCC(=O)N1CCOCC1)Nc1ccc(Br)cc1	-	-	0	16µM	14µM	0
O=S(=O)(Nc1cccc(-c2ccc3nncn3n2)c1)c1cccc(F)c1	0	0	0	0	0	0
CCOc1ccc(NC(=O)Cc2c[nH]c3ccccc23)cc1	0	-	-	0	0	-
Oc1ccccc1C=NNC(=S)Nc1ccc(F)cc1	?	-95	?	0.92µM	1.5µM	5.8µM
CC(=O)c1cccc(NC(=O)CCS(=O)(=O)c2ccc(Br)s2)c1	0	0	0	0	?	0
OC[C@@H]1CN(Cc2ccccc2)C[C@H](n2ccc3c(N4CCCC4)ncnc32)O1	0	-55.8	0	0	?	0
COC(=O)CCC(=O)N(C)CC1CCCN(CCc2cccc(C(F)(F)F)c2)C1 (stereo unspecified)	0	0	0	0	0	0
CCC(Cc1ccccc1)NC(=O)c1ccc2nc(N3CCC(C)CC3)sc2c1 (stereo unspecified)	0	-	-	21µM	10µM	-
Cc1ccccc1-n1c(C)nnc1SCC(=O)Nc1c(C#N)c(C)c(C)n1Cc1ccccc1	0	-	-	-	-	-
CC(C)C[C@@H](CN1CCC[C@@H]1CN1C(=S)NC[C@@H]1Cc1ccccc1)N1C[C@H](Cc2ccc(O)cc2)N(CC2CCCCCC2)C1=S	0	0	?	13µM	18µM	18µM
COc1ccc(-n2c(C)nnc2SCc2nc(-c3ccccc3C)no2)cc1	0	-	-	-	-	-
COc1ccc(C2=C(O)C(=O)N(c3ccc(OC)cc3)C2c2cccc(Br)c2)cc1 (stereo unspecified)	0	-	-	-	-	-
Nc1ccc(C#Cc2c(-c3ccsc3)oc3ccc(N4CCOCC4)cc23)cc1	0	0	0	?	?	?
Cc1c(CC(=O)NCc2ccc3c(c2)OCO3)c(=O)oc2cc(O)c(Cl)cc12	0	-	-	-	-	-
COc1ccccc1/C=C1\Oc2cc(OS(=O)(=O)c3ccccc3)ccc2C1=O	0	-	-	-	-	-
COc1ccc(C2C3=C(CC(C)(C)CC3=O)Oc3ncn(Cc4ccco4)c(=N)c32)cc1 (stereo unspecified)	0	-59.6	0[9.24 µM]	0	0	?
COc1ccc(NC(=O)c2cc(-c3cc(F)ccc3OC)n[nH]2)c(C)c1	0	?	0	?	?	0
O=C(/C=C/c1ccccc1)NC(NC(=S)Nc1cc(Cl)ccc1Cl)C(Cl)(Cl)Cl (stereo unspecified)	0	-66	?	5.2µM	5.2µM	?
Cn1c(NC(=O)C(C)(C)Oc2ccc(Cl)cc2)cc(=O)n(C)c1=O	?	0	0	16.4µM	?	0
COc1ccc(C(=O)NC2CC2)cc1S(=O)(=O)N(C)C	0	-	-	-	-	-
O=C(CCc1ccccc1)Nc1cc(S(=O)(=O)N2CCOCC2)ccc1N1CCCC1	0	0	0	0	0	0
Cc1ccc(Nc2nc(CSc3nnnn3C)cs2)cc1	0	0	0	0	?	0
Cc1cc(NC(=O)c2c(F)cccc2F)n(-c2nc3ccccc3[nH]2)n1	0	?	?	?	11µM	10µM
SMILES	ALOX12 inh	IL1B secr inh	HT1080NT lethal	DT40 TDP1 CPT	TDP1 cell noCPT	HT1080 IDH1KD tx
c1ccc(-c2nnn(Cc3ncc(-c4ccccc4)o3)n2)cc1	0	-	-	-	-	-
O=C(NC[C@H]1O[C@@H](CC(=O)N2CCN(c3ccccc3)CC2)[C@H](O)[C@@H]1O)c1ccc(F)c(Cl)c1	0	-	-	-	-	-
COc1ccc2c(c1)OCC(Cc1ccc(OC)c(O)c1)C2=O (stereo unspecified)	-	-	-	0.73µM	0.58µM	-
Cc1nc(CCN(C)C(=O)c2ccc3nc(Cc4ccccc4F)oc3c2)no1	0	-	-	-	-	-
O=C(CCC1CCCCC1)NCCCNC(=O)CCC1CCCCC1	0	-	-	-	-	-
COC(=O)[C@@]12CCCCN1[C@H](c1ccc(-c3ccc(F)cc3)cc1)[C@@H]1C(=O)N(C)C(=O)[C@@H]12	0	0	0	21µM	13µM	0
COc1ccc(C2C(C(=O)N3CCN(C)CC3)c3ccccc3C(=O)N2C2CCCCC2)cc1 (stereo unspecified)	0	0	0	0	0	0
Cc1nn(-c2ccc3nncn3n2)c2c1C(c1ccc(O)c(Cl)c1)CC(=O)N2 (stereo unspecified)	0	-	-	-	-	-
CCOC(=O)N1CCc2c(sc3c2c(=O)n(-c2ccc(CC)cc2)c(=O)n3Cc2cc(C)ccc2C)C1	0	-	-	0	0	-
CN(CC(=O)Nc1ccc(OC(F)(F)F)cc1)S(=O)(=O)c1ccc2c(c1)CCC(=O)N2	0	-	-	?	12µM	-
Cc1cccc(N2CCN(C(=O)c3ccncc3)CC2C)c1 (stereo unspecified)	0	0	0	0	0	0
O=C(c1cccc(S(=O)(=O)N2CCCc3ccccc32)c1)N1CCN(c2ccccc2)CC1	0	?	0	?	21µM	?
CCc1nc2ccc(C(=O)NCc3cccs3)cc2nc1CC	0	-	-	-	-	-
COc1ccc(C2c3c(ncn(CCCN4CCOCC4)c3=N)Oc3ccc4ccccc4c32)cc1OC (stereo unspecified)	0	0	0	23µM	13µM	0
CCCCc1c(C)nc2c(-c3ccc(Cl)cc3)c(C)[nH]n2c1=O	0	-	-	4.6µM	1.6µM	-
C=C1SC(Nc2c(C)cc(C)cc2C)=NC12CCCCC2	?	-68.6	0	?	18.4µM	0
CC(C)C1C(=O)N(Cc2cn(CCC3OCCCO3)nn2)CCS(=O)(=O)N1Cc1ccc(-c2cccc(CO)c2)cc1 (stereo unspecified)	0	0	0	0	?	0
CCC1Oc2ccccc2N(CC(=O)NCc2cc(OC)ccc2OC)C1=O (stereo unspecified)	0	-	-	?	13µM	-
Cc1ccc(C(=O)Nc2c(C)ccc3nsnc23)c(Cl)c1	0	-	-	-	-	-
CCOC(=O)c1ccc(Oc2c(C)oc3cc(OS(C)(=O)=O)ccc3c2=O)cc1	0	0	0	16µM	16µM	0
Cc1cc(C)nc(NC2=NCC(=O)N2c2cc(Cl)cc(Cl)c2)n1	?	0	0	0	0	0
COc1ccc(-n2c(C)c3c(C)nnc(C)c3c2C)cc1OC	0	0	0	16µM	15µM	0
Cc1ccc(CSc2c(C)cnc3c2c(=O)n(C)c(=O)n3C)cc1	0	-	-	23.1µM	?	-
COc1ccc(-c2cc(N3CCN(C(=O)c4ccc(OC)cc4OC)CC3)n[nH]2)cc1	0	-	-	-	-	-
c1ccc2c(Nc3ccc(N4CCOCC4)cc3)nc(N3CCOCC3)nc2c1	0	-70.3	?	?	20.6µM	?
O=c1[nH]c2cccc(Cl)c2n(CCNc2ncc(C(F)(F)F)cc2Cl)c1=O	?	0	23.1µM	?	?	?
COC(=O)C1=C(C)Nc2nc3ccccc3n2C1c1ccc(O)cc1 (stereo unspecified)	0	-	-	-	-	-

Source: PubChem (National Center for Advancing Translational Sciences (NCATS))
